# Where two headings read alike, the source gives them in different places.
# Experiments:
# Details in all cases: read-out: apparent Kd, n = 1
# [1] = test system: SLK
# [2] = test system: STK10
# [3] = test system: TBK1
# [4] = compound concentrations:100 nM and 1000 nM (sheet 'Lestaurtinib' of Supplementary Table 1),run:Lestaurtinib_02601_R1,Plate:MR018
# [5] = compound concentrations:100 nM and 1000 nM (sheet 'Lestaurtinib' of Supplementary Table 1),run:Lestaurtinib_02624_R2,Plate:MR020
# [6] = compound concentrations:100 nM and 1000 nM (sheet 'Lestaurtinib' of Supplementary Table 1),run:Lestaurtinib_02741_R3,Plate:MR023
# [7] = compound concentrations:100 nM and 1000 nM (sheet 'Lestaurtinib' of Supplementary Table 1),run:Lestaurtinib_02748_R2,Plate:MR024
# [8] = compound concentrations:100 nM and 1000 nM (sheet 'Lestaurtinib' of Supplementary Table 1),run:Lestaurtinib_02765_R1,Plate:MR026
# [9] = compound concentrations:100 nM and 1000 nM (sheet 'Lestaurtinib' of Supplementary Table 1),run:Lestaurtinib_02765_R2,Plate:MR026
# [10] = compound concentrations:100 nM and 1000 nM (sheet 'Lestaurtinib' of Supplementary Table 1),run:Lestaurtinib_02766_R2,Plate:MR027
# [11] = compound concentrations:100 nM and 1000 nM (sheet 'Lestaurtinib' of Supplementary Table 1),run:Lestaurtinib_02768_R1,Plate:MR028
# [12] = compound concentrations:100 nM and 1000 nM (sheet 'Lestaurtinib' of Supplementary Table 1),run:Lestaurtinib_02795_R1,Plate:MR022
# [13] = compound concentrations:100 nM and 1000 nM (sheet 'Lestaurtinib' of Supplementary Table 1),run:Lestaurtinib_02795_R2,Plate:MR022
# [14] = compound concentrations:100 nM and 1000 nM (sheet 'Lestaurtinib' of Supplementary Table 1),run:Lestaurtinib_02802_R1,Plate:MR029
# [15] = compound concentrations:100 nM and 1000 nM (sheet 'Lestaurtinib' of Supplementary Table 1),run:Lestaurtinib_03252_R2,Plate:MR032
# [16] = compound concentrations:100 nM and 1000 nM (sheet 'Lestaurtinib' of Supplementary Table 1),run:Lestaurtinib_03260_R1,Plate:MR033
# [17] = compound concentrations:100 nM and 1000 nM (sheet 'Lestaurtinib' of Supplementary Table 1),run:Lestaurtinib_03260_R2,Plate:MR033
# [18] = compound concentrations:100 nM and 1000 nM (sheet 'Lestaurtinib' of Supplementary Table 1),run:Lestaurtinib_02339_R2,Plate:MR001
# [19] = compound concentrations:100 nM and 1000 nM (sheet 'Lestaurtinib' of Supplementary Table 1),run:Lestaurtinib_02364_R3,Plate:MR002
# [20] = compound concentrations:100 nM and 1000 nM (sheet 'Lestaurtinib' of Supplementary Table 1),run:Lestaurtinib_02422_R1,Plate:MR006
# [21] = compound concentrations:100 nM and 1000 nM (sheet 'Lestaurtinib' of Supplementary Table 1),run:Lestaurtinib_02438_R2,Plate:MR008
# [22] = compound concentrations:100 nM and 1000 nM (sheet 'Lestaurtinib' of Supplementary Table 1),run:Lestaurtinib_02443_R1,Plate:MR009
# [23] = compound concentrations:100 nM and 1000 nM (sheet 'Lestaurtinib' of Supplementary Table 1),run:Lestaurtinib_02443_R3,Plate:MR009
substance,measurement,setting,value
Lestaurtinib,potency estimated from few doses,[1]; [4],1760 nM
same,potency estimated from few doses,"[1]; compound concentrations:100 nM and 1000 nM (sheet 'Lestaurtinib' of Supplementary Table 1),run:Lestaurtinib_02601_R3,Plate:MR018",1400 nM
same,potency estimated from few doses,"[1]; compound concentrations:100 nM and 1000 nM (sheet 'Lestaurtinib' of Supplementary Table 1),run:Lestaurtinib_02606_R2,Plate:MR019",1320 nM
same,potency estimated from few doses,"[1]; compound concentrations:100 nM and 1000 nM (sheet 'Lestaurtinib' of Supplementary Table 1),run:Lestaurtinib_02624_R1,Plate:MR020",1810 nM
same,potency estimated from few doses,[1]; [5],1130 nM
same,potency estimated from few doses,[1]; [6],1440 nM
same,potency estimated from few doses,[1]; [7],1330 nM
same,potency estimated from few doses,"[1]; compound concentrations:100 nM and 1000 nM (sheet 'Lestaurtinib' of Supplementary Table 1),run:Lestaurtinib_02752_R3,Plate:MR025",1330 nM
same,potency estimated from few doses,[1]; [8],1320 nM
same,potency estimated from few doses,[1]; [9],1130 nM
same,potency estimated from few doses,[1]; [10],1150 nM
same,potency estimated from few doses,[1]; [11],1300 nM
same,potency estimated from few doses,"[1]; compound concentrations:100 nM and 1000 nM (sheet 'Lestaurtinib' of Supplementary Table 1),run:Lestaurtinib_02768_R2,Plate:MR028",1400 nM
same,potency estimated from few doses,[1]; [12],1610 nM
same,potency estimated from few doses,[1]; [13],1360 nM
same,potency estimated from few doses,"[1]; compound concentrations:100 nM and 1000 nM (sheet 'Lestaurtinib' of Supplementary Table 1),run:Lestaurtinib_02795_R3,Plate:MR022",1530 nM
same,potency estimated from few doses,[1]; [14],1150 nM
same,potency estimated from few doses,"[1]; compound concentrations:100 nM and 1000 nM (sheet 'Lestaurtinib' of Supplementary Table 1),run:Lestaurtinib_02802_R2,Plate:MR029",964 nM
same,potency estimated from few doses,"[1]; compound concentrations:100 nM and 1000 nM (sheet 'Lestaurtinib' of Supplementary Table 1),run:Lestaurtinib_02802_R3,Plate:MR029",1350 nM
same,potency estimated from few doses,"[1]; compound concentrations:100 nM and 1000 nM (sheet 'Lestaurtinib' of Supplementary Table 1),run:Lestaurtinib_03172_R2,Plate:MR031",1460 nM
same,potency estimated from few doses,"[1]; compound concentrations:100 nM and 1000 nM (sheet 'Lestaurtinib' of Supplementary Table 1),run:Lestaurtinib_03172_R3,Plate:MR031",914 nM
same,potency estimated from few doses,"[1]; compound concentrations:100 nM and 1000 nM (sheet 'Lestaurtinib' of Supplementary Table 1),run:Lestaurtinib_03252_R1,Plate:MR032",1350 nM
same,potency estimated from few doses,[1]; [15],1400 nM
same,potency estimated from few doses,[1]; [16],1930 nM
same,potency estimated from few doses,[1]; [17],1930 nM
same,potency estimated from few doses,"[1]; compound concentrations:100 nM and 1000 nM (sheet 'Lestaurtinib' of Supplementary Table 1),run:Lestaurtinib_03260_R3,Plate:MR033",1310 nM
same,potency estimated from few doses,"[2]; compound concentrations:100 nM and 1000 nM (sheet 'Lestaurtinib' of Supplementary Table 1),run:Lestaurtinib_02339_R1,Plate:MR001",179 nM
same,potency estimated from few doses,[2]; [18],158 nM
same,potency estimated from few doses,"[2]; compound concentrations:100 nM and 1000 nM (sheet 'Lestaurtinib' of Supplementary Table 1),run:Lestaurtinib_02339_R3,Plate:MR001",80.5 nM
same,potency estimated from few doses,"[2]; compound concentrations:100 nM and 1000 nM (sheet 'Lestaurtinib' of Supplementary Table 1),run:Lestaurtinib_02364_R2,Plate:MR002",140 nM
same,potency estimated from few doses,[2]; [19],142 nM
same,potency estimated from few doses,"[2]; compound concentrations:100 nM and 1000 nM (sheet 'Lestaurtinib' of Supplementary Table 1),run:Lestaurtinib_02367_R3,Plate:MR003",144 nM
same,potency estimated from few doses,"[2]; compound concentrations:100 nM and 1000 nM (sheet 'Lestaurtinib' of Supplementary Table 1),run:Lestaurtinib_02407_R1,Plate:MR005",113 nM
same,potency estimated from few doses,[2]; [20],162 nM
same,potency estimated from few doses,"[2]; compound concentrations:100 nM and 1000 nM (sheet 'Lestaurtinib' of Supplementary Table 1),run:Lestaurtinib_02422_R2,Plate:MR006",47 nM
same,potency estimated from few doses,"[2]; compound concentrations:100 nM and 1000 nM (sheet 'Lestaurtinib' of Supplementary Table 1),run:Lestaurtinib_02437_R1,Plate:MR007",142 nM
same,potency estimated from few doses,"[2]; compound concentrations:100 nM and 1000 nM (sheet 'Lestaurtinib' of Supplementary Table 1),run:Lestaurtinib_02437_R3,Plate:MR007",18.2 nM
same,potency estimated from few doses,[2]; [21],137 nM
same,potency estimated from few doses,[2]; [22],141 nM
same,potency estimated from few doses,[2]; [23],154 nM
same,potency estimated from few doses,"[2]; compound concentrations:100 nM and 1000 nM (sheet 'Lestaurtinib' of Supplementary Table 1),run:Lestaurtinib_02473_R2,Plate:MR010",140 nM
same,potency estimated from few doses,"[2]; compound concentrations:100 nM and 1000 nM (sheet 'Lestaurtinib' of Supplementary Table 1),run:Lestaurtinib_02482_R1,Plate:MR011",131 nM
same,potency estimated from few doses,"[2]; compound concentrations:100 nM and 1000 nM (sheet 'Lestaurtinib' of Supplementary Table 1),run:Lestaurtinib_02482_R2,Plate:MR011",157 nM
same,potency estimated from few doses,"[2]; compound concentrations:100 nM and 1000 nM (sheet 'Lestaurtinib' of Supplementary Table 1),run:Lestaurtinib_02482_R3,Plate:MR011",136 nM
same,potency estimated from few doses,"[2]; compound concentrations:100 nM and 1000 nM (sheet 'Lestaurtinib' of Supplementary Table 1),run:Lestaurtinib_02487_R3,Plate:MR012",163 nM
same,potency estimated from few doses,"[2]; compound concentrations:100 nM and 1000 nM (sheet 'Lestaurtinib' of Supplementary Table 1),run:Lestaurtinib_02566_R2,Plate:MR014",144 nM
same,potency estimated from few doses,"[2]; compound concentrations:100 nM and 1000 nM (sheet 'Lestaurtinib' of Supplementary Table 1),run:Lestaurtinib_02566_R3,Plate:MR014",135 nM
same,potency estimated from few doses,"[2]; compound concentrations:100 nM and 1000 nM (sheet 'Lestaurtinib' of Supplementary Table 1),run:Lestaurtinib_02572_R3,Plate:MR015",157 nM
same,potency estimated from few doses,"[2]; compound concentrations:100 nM and 1000 nM (sheet 'Lestaurtinib' of Supplementary Table 1),run:Lestaurtinib_02577_R3,Plate:MR016",181 nM
same,potency estimated from few doses,"[2]; compound concentrations:100 nM and 1000 nM (sheet 'Lestaurtinib' of Supplementary Table 1),run:Lestaurtinib_02584_R3,Plate:MR017",179 nM
same,potency estimated from few doses,[2]; [4],137 nM
same,potency estimated from few doses,"[2]; compound concentrations:100 nM and 1000 nM (sheet 'Lestaurtinib' of Supplementary Table 1),run:Lestaurtinib_02601_R2,Plate:MR018",167 nM
same,potency estimated from few doses,"[2]; compound concentrations:100 nM and 1000 nM (sheet 'Lestaurtinib' of Supplementary Table 1),run:Lestaurtinib_02606_R1,Plate:MR019",135 nM
same,potency estimated from few doses,"[2]; compound concentrations:100 nM and 1000 nM (sheet 'Lestaurtinib' of Supplementary Table 1),run:Lestaurtinib_02606_R3,Plate:MR019",144 nM
same,potency estimated from few doses,[2]; [5],137 nM
same,potency estimated from few doses,"[2]; compound concentrations:100 nM and 1000 nM (sheet 'Lestaurtinib' of Supplementary Table 1),run:Lestaurtinib_02624_R3,Plate:MR020",115 nM
same,potency estimated from few doses,"[2]; compound concentrations:100 nM and 1000 nM (sheet 'Lestaurtinib' of Supplementary Table 1),run:Lestaurtinib_02724_R2,Plate:MR021",121 nM
same,potency estimated from few doses,"[2]; compound concentrations:100 nM and 1000 nM (sheet 'Lestaurtinib' of Supplementary Table 1),run:Lestaurtinib_02741_R2,Plate:MR023",134 nM
same,potency estimated from few doses,[2]; [6],140 nM
same,potency estimated from few doses,"[2]; compound concentrations:100 nM and 1000 nM (sheet 'Lestaurtinib' of Supplementary Table 1),run:Lestaurtinib_02748_R1,Plate:MR024",157 nM
same,potency estimated from few doses,[2]; [7],153 nM
same,potency estimated from few doses,"[2]; compound concentrations:100 nM and 1000 nM (sheet 'Lestaurtinib' of Supplementary Table 1),run:Lestaurtinib_02748_R3,Plate:MR024",115 nM
same,potency estimated from few doses,"[2]; compound concentrations:100 nM and 1000 nM (sheet 'Lestaurtinib' of Supplementary Table 1),run:Lestaurtinib_02752_R1,Plate:MR025",124 nM
same,potency estimated from few doses,"[2]; compound concentrations:100 nM and 1000 nM (sheet 'Lestaurtinib' of Supplementary Table 1),run:Lestaurtinib_02752_R2,Plate:MR025",141 nM
same,potency estimated from few doses,[2]; [8],97 nM
same,potency estimated from few doses,[2]; [9],132 nM
same,potency estimated from few doses,[2]; [10],93.1 nM
same,potency estimated from few doses,"[2]; compound concentrations:100 nM and 1000 nM (sheet 'Lestaurtinib' of Supplementary Table 1),run:Lestaurtinib_02766_R3,Plate:MR027",137 nM
same,potency estimated from few doses,[2]; [11],115 nM
same,potency estimated from few doses,"[2]; compound concentrations:100 nM and 1000 nM (sheet 'Lestaurtinib' of Supplementary Table 1),run:Lestaurtinib_02768_R3,Plate:MR028",133 nM
same,potency estimated from few doses,[2]; [12],134 nM
same,potency estimated from few doses,[2]; [13],130 nM
same,potency estimated from few doses,[2]; [14],113 nM
same,potency estimated from few doses,"[2]; compound concentrations:100 nM and 1000 nM (sheet 'Lestaurtinib' of Supplementary Table 1),run:Lestaurtinib_02896_R2,Plate:MR030",142 nM
same,potency estimated from few doses,[2]; [15],74.5 nM
same,potency estimated from few doses,[2]; [16],228 nM
same,potency estimated from few doses,[2]; [17],211 nM
same,potency estimated from few doses,[3]; [18],822 nM
same,potency estimated from few doses,[3]; [19],1610 nM
same,potency estimated from few doses,"[3]; compound concentrations:100 nM and 1000 nM (sheet 'Lestaurtinib' of Supplementary Table 1),run:Lestaurtinib_02381_R1,Plate:MR004",1350 nM
same,potency estimated from few doses,"[3]; compound concentrations:100 nM and 1000 nM (sheet 'Lestaurtinib' of Supplementary Table 1),run:Lestaurtinib_02381_R2,Plate:MR004",1600 nM
same,potency estimated from few doses,"[3]; compound concentrations:100 nM and 1000 nM (sheet 'Lestaurtinib' of Supplementary Table 1),run:Lestaurtinib_02407_R3,Plate:MR005",1330 nM
same,potency estimated from few doses,[3]; [20],703 nM
same,potency estimated from few doses,[3]; [21],1320 nM
same,potency estimated from few doses,[3]; [22],1620 nM
same,potency estimated from few doses,[3]; [23],884 nM

# Source: article PMC11062922 (Nature Chemical Biology, 2023)
